Test results from PubChem BioAssay AID493244 (The Scripps Research Institute Molecular Screening Center, 2011).
Several values for one entry are separate records, joined by “and”; a condition that tells them apart may be missing. Identical values can stand only once. Out of some 340,000 compounds screened, about 390 (0.11%) were called active. The entries come from a sample that favours actives as a whole. A number with no mark means an inactive call.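 Rule for the calls: active = inhibition above the mean inhibition of all tested compounds plus 3 SD (cut at about 17% in these data); inactive = the rest.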

Each compound was assayed against Troponin I, cardiac muscle (Homo sapiens) + Troponin T, cardiac muscle (Homo sapiens) + Troponin C, slow skeletal and cardiac muscles (Homo sapiens) (UniProt P19429+P45379+P63316) (assay: calcium desensitizers of cardiac thin filaments – biochemical, IANBD-TnC fluorescence, EC70 calcium, primary screen (AID 493244;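 note: assay run at fixed EC70 calcium of 1.6 mM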)). Conditions: IANBD-labeled cardiac RTF, Ca2+ fluorescence; at 7.15 µM; stronger effect = higher value.

Compound	inhibition
C[N+](C)(C)CCNC(=O)c1cc[n+](Cc2ccccc2)c(/C=N/O)c1	0.25%
Cc1ccc(-c2c[n+](=O)c3c(n2[O-])CCC3)cc1	-7.98%
Cc1ccc(NC(=O)C2CC2)cc1S(=O)(=O)N1CCOCC1	5.9%
CC(=O)C1C(c2ccc(Cl)cc2)c2c(n[nH]c2C)CC1(C)O (stereo unspecified)	-5.53%
CC(C(=O)NC1CCCCC1)N1C(=O)c2cccc3cccc1c23 (stereo unspecified)	5.31%
CC(NC(=O)COC(=O)C1CCN(S(=O)(=O)c2ccccc2C(F)(F)F)CC1)c1ccccc1 (stereo unspecified)	-5.89%
COc1ccc(C2CC(=O)NC(=O)C2)cc1	-0.2%
Cc1ccsc1C(C(=O)NC1CCCCC1)N(C(=O)Cc1cccs1)C1CC1 (stereo unspecified)	-0.55%
COc1ccc(NC2=CC(=S)NC(C)(C)C2)cc1	-18.1%
NC(=O)C1(N2CCCCC2)CCN(C(=O)c2ccc(C#Cc3ccccc3)o2)CC1	-7.6%
C/C(=N\NC(=O)C(N)=O)c1ccc2c(c1)OCCO2	17.1% (active)
COc1ccc(C(=O)NC2CC2)cc1OC1CCN(C/C=C/c2ccccc2)CC1	0.64%
CCCCSc1nnc2c(n1)OC=Nc1ccccc1-2	-2.01%
Cc1ccc(CSc2ccc(S(=O)(=O)N3CCCCC3)cn2)cc1	-3.54%
COc1ccc(NC(=O)CCC(=O)Nc2nnc(C3CCCCC3)s2)cc1	-6.36%
Cc1ccc(C(=O)C[n+]2cc(-c3ccccc3)n3c2CCCCC3)cc1	-12.2% and -7.58%
N#CC1(Nc2ccc(-c3ccc(Cl)cc3)cc2)CCCC1	-2.12%
CCOc1ccc(-n2c(SC(C)C(=O)OC)nc3c(c2=O)SCC3)cc1 (stereo unspecified)	-6.85%

Compound	inhibition
N#CCCn1ncc2ccccc21	-17%
O=C(C[n+]1cc(-c2ccc(Cl)c(Cl)c2)n2c1CCC2)c1cccs1	0.83%
Cc1ccc2c(cnn2C(=O)CCC(=O)NC2CCCC2)c1	6.54%
COc1ccc(C(F)(F)F)cc1N/C=C\c1nnnn1-c1ccc(C)cc1	-1.14%
O=c1ccc2c(-c3ccccc3S(=O)(=O)O)c3ccc(O)c(O)c3oc-2c1O	141% (active)
COc1ccccc1C(=O)N1CCNC(=O)C1CC(=O)Nc1ccc(Cl)cc1 (stereo unspecified)	1.41%
CCC(C)CN1CCC(CO)(Cc2ccccc2Cl)CC1 (stereo unspecified)	2.96%
CC1CN(S(=O)(=O)c2cccc(C(F)(F)F)c2)CN1C(=O)N1CCOCC1 (stereo unspecified)	9.08%
COc1cccc(N(CC(=O)NC2CCCCCC2)S(=O)(=O)c2ccccc2)c1	-9.96%
COc1cc(OC)c2c(c1)OC(=O)CC2c1cc(OC)c(OC)c(OC)c1 (stereo unspecified)	-1.64%
Cn1cnc([N+](=O)[O-])c1Sc1ccccc1	7.04%
COC(=O)CN(c1cccc(C(C)=O)c1)S(C)(=O)=O	-2.17%
CC1CC(C)CN(C(=O)CSc2ccsc2[N+](=O)[O-])C1 (stereo unspecified)	-12.4%
O=C(CNC(=O)C12CC3CC(CC(C3)C1)C2)OCC(=O)N1CCCCC1	-10.1%
O=S(=O)(c1ccccc1)c1nc(Cc2ccccc2)oc1N1CCOCC1	-3.71%
CC(C)(C)c1ccc(C(CC(=O)O)NS(=O)(=O)Cc2ccccc2)cc1 (stereo unspecified)	-9.83%
Cc1ccc2c(c1)N(CC(=O)N1CCC(O)CC1)C(=O)CO2	6.2%
CC1(c2ccc3ccccc3c2)NC(=O)NC1=O (stereo unspecified)	-8.57%
